Bioassay records (PubChem BioAssay)
Hits are enriched below; roughly 4.2% of the tested compounds scored in any of these assays.
ssDAF-12 act = S. stercoralis DAF-12 nuclear receptor activators, primary screen, cell-based, luminescence, HEK293, GRIP1 co-expression, lit1-tk-luc. 370,000 compounds, 1% hits. HEK293 ssDAF-12/GRIP1 lit1-tk-luc reporter; % of 3 µM dafachronic acid response. AID 652126, 2013. activation, % at 6.8 µM;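 active = activation above the mean over all tested compounds plus 3 SD, cut at about 0.9% in these data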
hcDAF-12 act = H. contortus DAF-12 nuclear receptor activators, primary screen, cell-based, luminescence, HEK293, lit1-tk-luc reporter; 370,000 compounds, 1.4% hits; activation, % at 6.8 µM; HEK293 hcDAF-12 lit1-tk-luc reporter; 0% DMSO, 100% Δ7-dafachronic acid;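 active = activation above the mean of all tested compounds plus 3 SD, cut at about 5.5% in these data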
DAX1 StAR inh = DAX1 (NR0B1) inhibitors on StAR promoter, primary screen, cell-based, luminescence, SF-1 (NR5A1), full-length DAX-1; HEK293T StAR-luciferase reporter, SF-1/DAX-1 repression relief; inhibition, % at 6.8 µM; 370,000 compounds, 1.1% hits; AID 652010, 2013;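 active = inhibition above the mean over all tested compounds plus 3 SD, cut at about 3.6% in these data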;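 note: higher inhibition means more luminescence from relief of DAX-1 repression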
SMARCA2 act = SMARCA2 (BRM) function activators, primary screen, cell-based, luminescence, high throughput; MG213 cells, MMTV-luciferase reporter, dexamethasone, overnight; activation, % at 9.1 µM; 370,000 compounds, 1% hits; in the data active = activation above about 7.8%
hgDAF-12 ag = H. glycines DAF-12 receptor agonists, primary screen, cell-based, luminescence, HEK293, GAL4 fusion, UAS-luciferase; 370,000 compounds, 1.8% hits; activation, % at 6.8 µM; HEK293 GAL4-hgDAF12 UAS-luciferase reporter, agonist luminescence; normalized to butyrate control; Nuclear hormone receptor DAF-12 (Heterodera glycines), GAL4 fusion;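 active = activation above a cutoff set at the mean of all screened compounds plus 3 SD, cut at about 10% in these data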
DAX1 conf = DAX1 (NR0B1) inhibitors relieving SF-1 repression, confirmation, cell-based, luminescence, HEK293T, full-length DAX-1, SF-1 activated StAR promoter. HEK293T StAR-promoter luciferase reporter, SF-1/DAX-1 repression. shares compounds with DAX1 StAR inh. inhibition, % at 6.8 µM. 2,400 compounds, 87% hits;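 active = inhibition above the average of every tested compound plus 3 SD, cut at about 3.8% in these data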
SF1 AF2mut Luc = StAR reporter signal changes without DAX1, counter-screen for DAX1 inhibitor project, cell-based, luminescence, AF-2 mutant SF-1, transactivation; inhibition, % at 6.8 µM; AID 652136, 2013; 2,400 compounds, 78% hits; HEK293 StAR-luciferase, SF-1 AF2 mutant; shares compounds with DAX1 StAR inh;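 active = inhibition above the mean of all tested compounds plus 3 SD, cut at about 3% in these data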
SMARCA2 act conf = SMARCA2 (BRM) function activators, confirmation, cell-based, luminescence, triplicate. shares compounds with SMARCA2 act. MG213 cells, MMTV-luciferase with dexamethasone, overnight; MG213 cells expressing E1A, Rb sequestered; DMSO wells 0%, reference activator 100%. activation, % at 9.1 µM. 3,500 compounds, 30% hits;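 active = activation above its plate's cutoff, the mean activation of tested wells plus 3 SD, cut at about 7.9% in these data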
GAL4-VP16 Luc = GAL4-VP16 luciferase reporter activation, counter-screen for SMARCA2 (BRM) activator project, cell-based, pG5luc, luminescence, high throughput; shares compounds with SMARCA2 act; HEK293 GAL4-VP16 pG5luc reporter; scaled: DMSO wells 0%, SAHA wells 100%; activation, % at 9.1 µM; 3,500 compounds, 41% hits; AID 686939, 2013;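 active = activation above the solvent-only control well mean plus 3 SD, averaged across control plates, cut at about 5.2% in these data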
LXRb hcDAF ctr = LXR agonists, Gal4 luciferase reporter, confirmation, counter-screen for hcDAF-12 agonist project, cell-based, luminescence, HEK293, H. contortus campaign; HEK293 Gal4-LXR tk-luc reporter, 24 h; normalized: DMSO 0%, positive control 100%; 3,400 tested, under 10 active; shares compounds with hcDAF-12 act; activation, % at 6.8 µM; AID 743027, 2013;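 active = mean percent activation of the reporter above a cutoff set as the average over tested compounds plus their standard deviation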
Target sequence (P55055 whole entry, looked up, the tested form may be a part): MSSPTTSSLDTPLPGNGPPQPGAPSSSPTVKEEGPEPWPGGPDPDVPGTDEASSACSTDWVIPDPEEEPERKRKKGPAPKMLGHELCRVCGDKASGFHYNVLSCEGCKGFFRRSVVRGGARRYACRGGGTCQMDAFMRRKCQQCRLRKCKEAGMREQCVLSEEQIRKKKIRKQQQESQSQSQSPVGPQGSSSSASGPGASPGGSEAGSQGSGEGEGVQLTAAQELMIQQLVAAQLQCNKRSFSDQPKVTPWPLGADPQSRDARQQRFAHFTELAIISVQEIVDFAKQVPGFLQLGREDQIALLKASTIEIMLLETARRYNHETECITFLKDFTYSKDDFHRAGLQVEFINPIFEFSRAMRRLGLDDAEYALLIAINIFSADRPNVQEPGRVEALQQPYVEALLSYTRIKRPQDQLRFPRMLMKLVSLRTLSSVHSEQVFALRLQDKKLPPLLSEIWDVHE
hcDAF12 ag = H. contortus DAF-12 receptor agonists, confirmation, cell-based, luminescence, HEK293, lit1-tk-luc, triplicate; shares compounds with hcDAF-12 act; HEK293 hcDAF-12 lit1-tk-luc reporter; % of Δ7-dafachronic acid response; activation, % at 6.8 µM; 3,400 compounds, 61% hits; AID 743032, 2013;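 active = mean activation across triplicate tests above the threshold derived from the earlier primary screen, cut at about 5.5% in these data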
hgDAF12 ag = H. glycines DAF-12 receptor agonists, confirmation, cell-based, luminescence, HEK293, GAL4-LBD fusion | 3,300 compounds, 80% hits | HEK293 GAL4-hgDAF12 luciferase reporter, agonist mode; percent of butyrate response | shares compounds with hgDAF-12 ag | activation, % at 6.8 µM;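 active = mean activation over triplicate wells above the hit cutoff derived from the earlier primary screen, cut at about 11% in these data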
LXRb DAF12 ctr = LXR agonists, Gal4 luciferase reporter, confirmation, counter-screen for hgDAF-12 agonist project, cell-based, luminescence, HEK293, H. glycines campaign | shares compounds with hgDAF-12 ag | 24 h | activation, % at 6.8 µM | 3,300 tested, under 10 active | AID 743051, 2013;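 active = mean activation of the triplicate above a set limit carried over from the primary screen, none filed active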
Of the large screens only hits and unclear results are named; the others gave an inactive call (follow-up assays come after a bar, where shown).

COC(=O)/C(=C1/Oc2ccc(C(C)(C)C)cc2S1)C(F)(F)F	none
COc1ccc2[nH]cc(C(=O)CCl)c2c1	none
Cc1ccc2nc(C)/c(=N\O)c(C)nc2c1	hcDAF-12 act 10.0, DAX1 StAR inh 5.3, hgDAF-12 ag 14.6 | DAX1 conf 5.3 | SF1 AF2mut Luc 3.2 | LXRb hcDAF ctr inactive | hcDAF12 ag inactive | hgDAF12 ag inactive | LXRb DAF12 ctr inactive
COCCCNC(=O)CSc1nnc(-c2cccnc2)n1C1CCCCC1	none
Cc1ccc(C(=O)NC2CCCCN(C(C)C)C2=O)cc1 (stereo unspecified)	none
C=CCN1C(=O)[C@H](CC(=O)N2CCCCC2)[C@@]2(C(=O)OCC)CCCC=C12	none
O=S1(=O)c2ccc(N3CC[C@@H](O)C3)cc2OCCCN1C1CC1	none
Nc1nn(-c2cccc(F)n2)cc1-c1ccccc1	ssDAF-12 act 1.1, hcDAF-12 act 10.6, DAX1 StAR inh 4.6, hgDAF-12 ag 17.3 | DAX1 conf 12.1 | SF1 AF2mut Luc 3.7 | LXRb hcDAF ctr inactive | hcDAF12 ag 9.3 | hgDAF12 ag 18.7 | LXRb DAF12 ctr inactive
Clc1ccccc1OCc1nnc(-c2ccccc2Br)o1	none
Cc1ccc(NC(=S)NC(=O)C2CCCCC2)c(Br)c1	hcDAF-12 act 6.3, DAX1 StAR inh 9.8, hgDAF-12 ag 18.1 | DAX1 conf 7.8 | SF1 AF2mut Luc 7.2 | hgDAF12 ag 15.2 | LXRb DAF12 ctr inactive
O=C(NNCc1ccccc1)c1ccccn1	DAX1 StAR inh 7.8, SMARCA2 act 14.6, hgDAF-12 ag 18.6 | DAX1 conf 9.2 | SF1 AF2mut Luc 4.7 | SMARCA2 act conf inactive | GAL4-VP16 Luc 16.1 | hgDAF12 ag 14.2 | LXRb DAF12 ctr inactive
CC1=CC(c2ccccc2)=Nc2ccc(C)cc2N1	ssDAF-12 act 3.5, hcDAF-12 act 13.2, DAX1 StAR inh 5.9, hgDAF-12 ag 19.1 | DAX1 conf 15.4 | SF1 AF2mut Luc 8.7 | LXRb hcDAF ctr inactive | hcDAF12 ag 9.6 | hgDAF12 ag 19.5 | LXRb DAF12 ctr inactive
Cc1ccc2nc(-c3ccccc3)cn2c1	none
O=C(Nc1cccc(Cl)c1)Nc1ccccc1C(=O)O	DAX1 StAR inh 4.7, hgDAF-12 ag 14.2 | DAX1 conf 11.1 | SF1 AF2mut Luc 7.6 | hgDAF12 ag 15.0 | LXRb DAF12 ctr inactive
O=C(c1ccccc1)c1coc(-c2ccccc2)c1	DAX1 StAR inh 7.5, hgDAF-12 ag 14.2 | DAX1 conf 14.4 | SF1 AF2mut Luc 5.0 | hgDAF12 ag 20.6 | LXRb DAF12 ctr inactive
Cc1ccc(NC(=O)/C(Cl)=C\c2ccccc2)cc1	ssDAF-12 act 1.6, hcDAF-12 act 6.4, DAX1 StAR inh 6.5, hgDAF-12 ag 16.6 | DAX1 conf 18.1 | SF1 AF2mut Luc 8.1 | hgDAF12 ag 20.5 | LXRb DAF12 ctr inactive
CC(=O)NCc1ccc(-c2nc3ccccc3s2)cc1	DAX1 StAR inh 6.9, hgDAF-12 ag 15.5 | DAX1 conf 15.7 | SF1 AF2mut Luc 6.7 | hgDAF12 ag 15.1 | LXRb DAF12 ctr inactive
O=C(O)c1ccc(N=Nc2c(O)[nH]c3ccccc23)cc1	ssDAF-12 act 2.0, hcDAF-12 act 12.1, DAX1 StAR inh 5.9, hgDAF-12 ag 15.8 | DAX1 conf 10.6 | SF1 AF2mut Luc 5.7 | LXRb hcDAF ctr inactive | hcDAF12 ag 9.9 | hgDAF12 ag 16.8 | LXRb DAF12 ctr inactive
Cc1ccc2nc(-c3cccc(N)c3)oc2c1	hcDAF-12 act 6.4, DAX1 StAR inh 5.4, hgDAF-12 ag 14.7 | DAX1 conf 14.6 | SF1 AF2mut Luc 6.8 | hgDAF12 ag 16.3 | LXRb DAF12 ctr inactive
Cc1ccc(C(=O)Cn2nnc3ccccc32)cc1C	hcDAF-12 act 5.9, DAX1 StAR inh 4.8, hgDAF-12 ag 16.8 | DAX1 conf 9.3 | SF1 AF2mut Luc 5.7 | hgDAF12 ag 17.2 | LXRb DAF12 ctr inactive
